From PubChem BioAssay AID1063 (University of Pittsburgh Molecular Library Screening Center, 2008)
The campaign covered roughly 200,000 compounds. About 18,000 (9%) were called active. Many of the other results were omitted from the sample, so actives are more common in it than they were. Unmarked numbers belong to inactive results. Cut-off read from the data, not from the text of the source: active = inhibition above about 50%; inactive = the rest.

Assay: Leishmania major promastigote growth inhibition, primary screen (AID 1063);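 note: promastigotes grown with compound for 44 hours at 28 °C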
Conditions: Leishmania major promastigotes, resazurin fluorescence viability; at 10 µM; hits give high values

Compound | inhibition
CCCCN(CC)CCNC(=O)CCNC(=O)Cn1ccc2ccccc2c1=O | 0.35%
O=C(Cn1cc(/C=N/NC(=O)c2cccc(C(F)(F)F)c2)c2ccccc21)Nc1ccc(F)cc1 | 6.06%
O=C(NCc1ccco1)C(=O)c1cn(CC(=O)N2CCCCCC2)c2ccccc12 | 5.44%
C=CCN(CC=C)CCOc1ccccc1[N+](=O)[O-] | 12.2%
COc1ccc(C(=O)NC(=S)NNC(=O)c2c(-c3ccccc3)noc2C)cc1 | -0.99%
CCOc1ccc(C(O)Cn2c(=N)n(CCN3CCCCC3)c3ccccc32)cc1 (stereo unspecified) | 80.6% (active)
Cc1ccc(COc2ccc(C(=O)NN)cc2)cc1 | -1.34%
O=C(c1ccc(Cl)c([N+](=O)[O-])c1)N1CCN(c2ccccc2)CC1 | -0.23%
Cc1cc(OCC(=O)NC2CCN(C)CC2)ccc1[N+](=O)[O-] | 55% (active)
C=CCN(CC=C)C(=O)COC(=O)c1n[nH]c2ccccc12 | 1.59%
COc1ccc(Cn2nnc3c(=O)[nH]c(C4CCN(C(=O)c5ccccc5Cl)CC4)nc32)cc1 | -0.57%
COC(=O)C(C)NC(=O)COc1ccc2ccccc2c1 (stereo unspecified) | 9.52%
COc1ccc(Nc2ncc(F)c(N3CCOCC3)n2)cc1 | 19.7%
Cc1ccc2c(C(=O)CN3CCCC3)c(C)[nH]c2c1 | 8.69%
COc1ccc2nc(/N=C(\N)NC(=O)Nc3ccccc3)nc(C)c2c1 | 99.9% (active)
CCOC(=O)c1cnc(-n2nc(C)cc2C)nc1NNc1cc(C)nc(-c2ccccc2)n1 | 100% (active)
COC(=O)c1cccnc1NC(=S)NC(C)C | -3.71%
O=C(CN1C(=O)/C(=C\c2ccccc2F)SC1=S)Nc1nc2ccccc2s1 | -3.34%
CCCOc1ccc(C(=O)NCCc2ccccc2)cc1 | 7.66%
O=C(CSc1nnc(-c2ccc([N+](=O)[O-])cc2)o1)Nc1ccccn1 | 6.18%
CCOC(=O)N1CCN(C(=O)C2CCN(S(C)(=O)=O)CC2)CC1 | -5.19%
S=C(Nc1cccc(Cl)c1)Nc1ccc2cn[nH]c2c1 | 10.9%
NC(N)=N/N=C/c1ccc(Cl)c([N+](=O)[O-])c1 | 100% (active)
COc1ccc(N(CC(=O)Nc2ccc(C)cc2C)S(=O)(=O)c2ccccc2[N+](=O)[O-])c(OC)c1 | 9.22%

Compound | inhibition
Cc1ccc(-c2cc(C(F)(F)F)n3nc(C(=O)N4CCCC4)cc3n2)cc1 | 2.83%
Cc1cc(NC(C)C)n2c(nc3ccccc32)c1C#N | 0.11%
O=[N+]([O-])c1ccc(C=Nc2ccc(Cl)cc2Cl)s1 | 100% (active)
COc1cc(SC#N)ccc1N=Cc1c(C)[nH]n(-c2ccc(C)cc2)c1=O | 100% (active)
COc1ccc2c(c1)C(c1cccs1)=NNC(c1cccnc1)=N2 | 23.7%
Cc1ccccc1NC(=O)c1ccc(COc2ccc3c(C)cc(=O)oc3c2)cc1 | -4.07%
Cc1ccc(C(=O)NNC(=O)c2cccs2)cc1 | 5.96%
COc1cccc2cc(S(=O)(=O)c3ccc(C)cc3)/c(=N/NS(=O)(=O)c3ccc(C)cc3)oc12 | -0.64%
Cc1ccc(NC(=O)CN(C)S(=O)(=O)c2cnc[nH]2)cc1C | -1.54%
CCCCNC(=O)Nc1c(C)cc(SC#N)cc1C | -2.51%
C/C(=N\NC(=O)Cc1ccc(F)cc1)c1ccc(F)cc1 | -7.37%
Cc1cc(C)nc(NS(=O)(=O)c2ccc(N/C=C\C(=O)c3cccs3)cc2)n1 | 4.34%
COc1ccc(NC(=O)CSc2nc(C)cs2)cc1 | 8.18%
CC(C)(C)n1nnnc1C(c1cccs1)N(Cc1cccnc1)CC1CCCO1 (stereo unspecified) | 18.7%
Cc1cc(O)c(NC(=O)c2ccc(C)c([N+](=O)[O-])c2)cc1C | 1.25%
COc1cc([N+](=O)[O-])ccc1NC(=O)CN1CCCC1 | -4.3%
CCOc1ccc(N2CC(C(=O)NCCN3C(=O)S/C(=C\c4cccnc4)C3=O)CC2=O)cc1 (stereo unspecified) | -4.79%
CC(C)NC(=O)c1ccc(Cl)cc1Cl | -4.71%
CC(=O)c1c(-c2ccccc2)c2ccccc2[nH]c1=O | -2.95%
COc1ccc(-c2nc(N)sc2C2(O)C(=O)Nc3c(Br)cc(F)cc32)cc1OC (stereo unspecified) | -2.63%
Cc1cccc(C)c1NC(=O)C1CCCN1C(=O)OC(C)(C)C (stereo unspecified) | -5.04%
CN(C)CCNC(=O)/C(=C/c1cccc([N+](=O)[O-])c1)NC(=O)c1ccccc1 | 68.3% (active)
CN1CCN(c2ccc(S(=O)(=O)N3CCCCC3)cc2NC(=O)Cc2ccccc2F)CC1 | 67.6% (active)
O=C(NNC(=S)NC(=O)c1cn(-c2ccccc2)nc1-c1ccccc1)c1ccncc1 | 54.9% (active)

Compound | inhibition
O=C(Nc1cccn(Cc2ccccc2Cl)c1=O)NC1CCCCC1 | 17.9%
CC(C)(C)NC(=O)NC(=O)COC(=O)Cc1ccc(Cl)cc1Cl | -4.1%
COCC1CCCN(Cc2cn[nH]c2-c2cc3ccccc3o2)C1 (stereo unspecified) | 11.4%
Cc1ccc(C(=O)NN(CCC#N)C2=NS(=O)(=O)c3ccccc32)cc1 | -9.19%
Cn1c(=O)c2c(ncn2CC(=O)N2CCN(c3ccccc3)CC2)n(C)c1=O | -3.01%
c1ccc(C2CCC(N3CCC(N4CCCCC4)CC3)CC2)cc1 (stereo unspecified) | 92.2% (active)
Cc1cccc2cc(CN(Cc3cccs3)C(=S)NCc3ccco3)c(=O)[nH]c12 | 46%
O=C(CN(C(=O)c1csnn1)c1cccc(F)c1)NCc1ccc(F)cc1 | -3.27%
Cc1cc(C)c(C#N)c(SCc2[nH]nc3c2C(c2ccccc2)C(C#N)=C(N)O3)n1 (stereo unspecified) | 8.99%
O=C(CCC(=O)OCc1ccc(Cl)cc1)Nc1ccccc1 | -2.39%
O=C(CNC(=O)c1cc(=O)[nH]c2ccccc12)Nc1ccc(F)c(F)c1 | 2%
Cc1ccc(OCCCCN2CCCCC2)c(Br)c1 | 97.8% (active)
Cc1cc([N+](=O)[O-])c(-c2ccc(/C=N/n3cnnc3)o2)cc1Cl | 2.86%
Cc1ccccc1CN1CCN(CC(=O)NCc2ccccn2)C1=O | -4.22%
CCOC(=O)c1cnc2[nH]c3ccccc3n2c1=O | 7.85%
COc1ccc(C(=O)N/N=c2\oc3ccccc3cc2C(N)=O)cc1 | 10.2%
O=C(CCN1CCc2ccccc2C(O)(c2ccccc2)C1)c1ccc2c(c1)OCCO2 (stereo unspecified) | 95.3% (active)
COc1cccc(OC)c1C(=O)NC(=S)NCc1ccco1 | 0.66%
O=C(Cc1ccccc1)NCc1ccc(F)cc1 | -4.83%
CCc1ccc2c(c1)C(c1ccc([N+](=O)[O-])cc1)=NNC(c1ccccc1)=N2 | 60.2% (active)
Cc1nnc(SCC(=O)N2CCc3ccccc3C2)s1 | -1.97%
CCOC(=O)N1CCN(C(=O)c2cc3c(-c4ccc(Cl)cc4)nn(C)c3s2)CC1 | 10.6%
Cc1cnc(NC(=O)CSc2nnc(-c3ccccc3)n2Cc2ccccc2)s1 | 12.5%
C/C(=N\NC(=S)NCc1ccccc1)c1ccc(Cl)cc1 | 1.34%

Compound | inhibition
COCCn1c(=O)[nH]c(=O)c2cc(C(=O)c3cc(OC)ccc3O)cnc21 | 0.78%
CCOC(=O)c1cnn(Cc2ccccc2Cl)c1N | 0.00878%
COc1cc(S(=O)(=O)N(Cc2cccs2)C2CC2)ccc1-n1cnnn1 | 99.8% (active)
Cc1cccc(CC(=O)N2CCN=C2SCc2ccc([N+](=O)[O-])cc2)c1 | 88.4% (active)
CCC(C)NCC(=O)Nc1ccc([N+](=O)[O-])cc1C(=O)Nc1ccccc1F (stereo unspecified) | 11.7%
CCOc1ccc(S(=O)(=O)Nc2ccncc2)c(C)c1C | -6%
Cc1ccc(N2C(=O)C(CC(=O)Nc3cccc(F)c3)N(CCc3ccncc3)C2=O)cc1 (stereo unspecified) | 1.18%
CS(=O)(=O)N1CCc2cc(C(=O)Nc3ccccc3)ccc21 | -3.72%
CC1(c2cccc([N+](=O)[O-])c2)CC(C)(C)N(C(=O)c2ccccc2)c2ccccc21 (stereo unspecified) | 22.4%
CCCC(=O)NC(=S)Nc1ccc(CN2CCOCC2)cc1 | 5.07%
CCOc1cc(/C=C2/C(=N)N3OC(C)=CC3=NC2=O)ccc1OC | 2.63%
COc1ccc(NC(=O)C(=O)NCC(=O)Nc2cccc(C(F)(F)F)c2)cc1 | -4.66%
Cc1ccc(-n2[nH]c(C)c(/C=N/NC(=O)c3cccc([N+](=O)[O-])c3)c2=O)cc1C | 96.9% (active)
O=C(Nc1ccccc1F)c1ccccc1-c1ccccc1 | -3.5%
COCCn1c(C)cc(C(=O)COC(=O)/C=C/c2cccc(OC)c2)c1C | 0.63%
O=C(NCCOc1ccccc1F)Nc1ccc(Br)cc1 | 1.12%
COCCN(C(=O)c1ccccc1F)c1c(N)n(Cc2ccccc2)c(=O)[nH]c1=O | -1.31%
OC(CNCC1CCCO1)Cn1c2ccc(Br)cc2c2cc(Br)ccc21 (stereo unspecified) | 101% (active)
CCOC(=O)N1CCN(C(=O)C2CCN(Cc3ccc(OC)cc3OC)CC2)CC1 | 53.4% (active)
Cc1ccc2c(c1)C1CN(C)CCC1N2C(=S)Nc1ccc(Cl)cc1Cl (stereo unspecified) | 31.9%
C/C(=N\NC(=O)OC(C)(C)C)c1ccc[nH]1 | -3.24%
CC(=O)NC(Cc1ccc(F)c(F)c1)C(=O)NC1CCN(c2nnnn2-c2ccccc2)CC1 (stereo unspecified) | 9.51%
COc1cc(Cl)c(S(=O)(=O)n2cnc(C)c2)cc1Cl | 2.35%
CCCN(CCC)CCNC(=O)c1cc2c(C)nc3ccccc3c2o1 | 56.9% (active)
